# Test results as given in paper PMC4336329 (PLoS ONE, 2015).
# Hit rate of the full screen: of about 310,000 compounds, about 14,000 (4.5%) showed an effect of 50% or more. Effects have a minus sign here. The full list was thinned out, with strong results kept by preference.
# Target: human ether-à-go-go-related gene (hERG) potassium channel (human, UniProt Q12809)
# Experiment: primary screen, population patch clamp on CHO cells stably expressing hERG; higher = less effect of the substance
# 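Further: peak tail current of the secondary pulse compared with the same well before compound.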
# human ether-à-go-go-related gene (hERG) potassium channel, sequence (Q12809 whole entry, looked up): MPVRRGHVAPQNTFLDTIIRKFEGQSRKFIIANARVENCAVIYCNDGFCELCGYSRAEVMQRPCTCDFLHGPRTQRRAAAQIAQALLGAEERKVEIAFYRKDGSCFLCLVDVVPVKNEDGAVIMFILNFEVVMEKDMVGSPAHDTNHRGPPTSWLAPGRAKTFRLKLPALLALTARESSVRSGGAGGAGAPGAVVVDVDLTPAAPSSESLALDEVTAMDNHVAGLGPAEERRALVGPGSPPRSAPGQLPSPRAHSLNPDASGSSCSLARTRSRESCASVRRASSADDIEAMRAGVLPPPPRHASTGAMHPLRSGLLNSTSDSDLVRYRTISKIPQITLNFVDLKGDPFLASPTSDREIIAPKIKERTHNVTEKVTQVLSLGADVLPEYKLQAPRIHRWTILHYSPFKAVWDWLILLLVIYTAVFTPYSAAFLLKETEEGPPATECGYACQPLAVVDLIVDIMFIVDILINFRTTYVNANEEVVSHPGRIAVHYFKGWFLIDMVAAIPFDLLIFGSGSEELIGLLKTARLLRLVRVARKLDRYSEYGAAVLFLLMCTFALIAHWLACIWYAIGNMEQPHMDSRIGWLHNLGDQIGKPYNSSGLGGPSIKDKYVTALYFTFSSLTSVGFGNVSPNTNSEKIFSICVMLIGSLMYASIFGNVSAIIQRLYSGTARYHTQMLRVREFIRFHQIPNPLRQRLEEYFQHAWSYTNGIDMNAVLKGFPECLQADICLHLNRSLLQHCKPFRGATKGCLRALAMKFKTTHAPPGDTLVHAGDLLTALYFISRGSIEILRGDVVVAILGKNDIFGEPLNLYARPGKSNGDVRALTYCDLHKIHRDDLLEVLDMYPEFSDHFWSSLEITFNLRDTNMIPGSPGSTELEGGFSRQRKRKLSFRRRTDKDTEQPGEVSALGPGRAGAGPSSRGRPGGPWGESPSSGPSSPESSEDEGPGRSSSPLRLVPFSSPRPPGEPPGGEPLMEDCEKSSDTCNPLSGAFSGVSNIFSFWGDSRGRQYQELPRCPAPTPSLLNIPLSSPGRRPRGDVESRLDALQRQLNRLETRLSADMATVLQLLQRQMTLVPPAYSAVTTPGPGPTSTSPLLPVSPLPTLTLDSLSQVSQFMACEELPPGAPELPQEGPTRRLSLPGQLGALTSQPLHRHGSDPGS
row,Compound,"hERG current change (%, negative = inhibition) at 10uM"
1,COC(=O)/C=C1/SC(=NC(=O)c2ccc(Cl)cc2)NC1=O,26.7%
2,CC(=O)c1cccc(S(=O)(=O)N(C)C2CCN(C)CC2)c1.Cl,-2.43%
3,O=[N+]([O-])c1cc(Br)c(O)c(/C=N/Nc2nnnn2-c2cccc3ccccc23)c1,0.778%
4,CCCCn1c2ccc(F)cc2c2nnc(NN)nc21,-44.9%
5,Cc1ccc(S(=O)(=O)N2CCN(c3ncnc4c3cnn4-c3ccccc3)CC2)cc1,14.3%
6,Cc1cccc(NC(=O)CSc2nccn2Cc2ccco2)c1,0.772%
7,COc1ccc(OCC(=O)Nc2c(C(=O)N3CCN(C)CC3)oc3ccccc23)cc1,-42%
8,CCOCC(=O)Nc1ccccc1C(=O)N1CCOCC1,-0.166%
9,CCOC(=O)CC(N)c1cccc([N+](=O)[O-])c1.Cl (stereo not drawn),2.9%
10,N#CCc1ccccc1C(=O)OCC(=O)N(Cc1ccccc1)Cc1ccccc1,-52.1%
11,CCc1ccccc1NC(=O)CN1CCN(C(=O)CN2C(=O)NC3(CCCC3)C2=O)CC1,7.54%
12,COc1cccc(N2CCN(S(=O)(=O)c3ccc(-n4cnnn4)cc3)CC2)c1,16.6%
13,COc1ccc(CCNC(=O)c2c(O)c3ccccc3n(C)c2=O)cc1,-12.1%
14,COC(=O)CN(C(=S)Nc1ccccc1)C1CC(=O)N(c2ccc(OC)cc2)C1=O (stereo not drawn),-6.5%
15,O=C(CSc1nnc(SCc2ccc(Cl)cc2)s1)c1ccc2c(c1)OCO2,9.81%
16,CCOc1ccc(NC(=O)c2cc([N+](=O)[O-])ccc2N2CCOCC2)cc1,-55.5%
17,O=C(Oc1ccc2ccccc2c1)c1ccco1,5.27%
18,CCOC(=O)C1(CCOC)CCN(Cc2nc(C(C)C)cs2)CC1,41%
19,CCOC(=O)CN(C(=O)c1ccccc1[N+](=O)[O-])C(C)(C)C,9.73%
20,CCC(=O)N/N=C(\C)CC(=O)Nc1cccc([N+](=O)[O-])c1,9.57%
21,CCn1c(CCNC(=O)c2ccc(Cl)c(Cl)c2)nnc1SCCOc1ccc(OC)cc1,-8.77%
22,O=S(=O)(c1ccc(N2CCOCC2)cc1)N1CCOCC1,-5.96%
23,O=C(CN1CCN(S(=O)(=O)c2cc(Cl)ccc2Cl)CC1)Nc1ccc2c(c1)OCCO2,-23.2%
24,CC(Cc1cccs1)NC(=S)Nc1ccc(Cl)cc1 (stereo not drawn),14.6%
25,CNC(=O)c1cc2c(=O)n3cccc(C)c3nc2n(C(C)C)c1=N,-77.3%
26,S=c1[nH]nc(-c2cccs2)n1Cc1ccccc1,9%

row,Compound,"hERG current change (%, negative = inhibition) at 10uM"
1,Oc1c(Br)cc(C2N=C(c3ccccc3Cl)NO2)cc1Br (stereo not drawn),-2.5%
2,CN1CCN(C2Cc3cc(Cl)ccc3Sc3cc(F)ccc32)CC1.CS(=O)(=O)O (stereo not drawn),-38.2%
3,O=C(CSc1ccc(F)cc1)N1CCOCC1,16.2%
4,Cn1c(CCc2ccccc2)nnc1SCC(N)=O,15.3%
5,COc1ccccc1NC(=O)CN1CCC(C(=O)c2ccc(F)cc2)CC1,-38.5%
6,Cc1cccc(NC(=O)CN2CCN(C(=O)c3ccc(OCc4cn5ccccc5n4)cc3)CC2)c1C,-46.5%
7,C=CCNC(=S)NNC(=O)CCC(O)CCCCC (stereo not drawn),16.4%
8,Cc1ccc(F)cc1NC(=O)CN1CCN(c2ccccn2)CC1,-35.2%
9,O=C(N/C(=C\c1ccco1)C(=O)N1CCCC1)c1ccccc1,1.23%
10,O=C(NCc1ccccc1Cl)c1ccc2c(=O)n(CCCN3CCCC3=O)c(=S)[nH]c2c1,-8.83%
11,COc1ccc(N2C(=O)CSCC2=O)cc1OC,8.4%
12,Cc1ccc(-c2c[n+](CC(=O)c3ccc(Br)cc3)c3n2CCCCC3)cc1.[Br-],-61.4%
13,O=C(Nc1cc(C(=O)N2CCN(c3ccccc3O)CC2)ccc1Cl)c1cccs1,-60.1%
14,CCCC(c1nnnn1CCc1ccccc1)N1CCN(C(=O)c2ccco2)CC1 (stereo not drawn),-49.3%
15,Cc1ccc(OCC(=O)NC(C)c2ccc(Cl)c(Cl)c2)c([N+](=O)[O-])n1 (stereo not drawn),-21.4%
16,Cc1cc(C)cc(-n2c(C)cc(/C=C3\C(=N)N4N=C(CC(C)C)SC4=NC3=O)c2C)c1,5.86%
17,O=C(CSc1nnc(-c2cccnc2)n1Cc1ccccc1)NCc1ccccc1,-14.1%
18,COc1cc(CN2CCN(C(=O)Cc3ccccc3)CC2)cc(OC)c1OC.O=C(O)C(=O)O,-0.522%
19,S=C(Nc1ccccc1)Nc1ccc(OCc2ccccc2)cc1,-0.702%
20,O=C(NCC1CCCO1)NC1(C(F)(F)F)Oc2ccccc2O1 (stereo not drawn),1.63%
21,CCOc1ccccc1NC(=O)CSc1nnc2ccc(-c3ccncc3)nn12,-54.3%
22,CN(C)CC(O)COc1cccc(OCC(O)CN(C)C)c1.Cl (stereo not drawn),11.8%
23,CC(C(=O)OCC(=O)Nc1cccc(S(=O)(=O)N(C)C)c1)N1C(=O)c2ccccc2C1=O (stereo not drawn),-82.8%
24,O=C(CSc1nc2[nH]ncc2c(=O)[nH]1)Nc1cccc([N+](=O)[O-])c1,-19.2%
25,Cc1ccc(S(=O)(=O)NC(=NC2CCCCC2)c2ccc(F)cc2)cc1,-4.09%
26,Cc1cc(C)n2cc(CSc3ccccn3)nc2n1,13.6%

row,Compound,"hERG current change (%, negative = inhibition) at 10uM"
1,COc1ccc(-c2ccnc3ncnn23)cc1,-9.61%
2,Cc1noc(C)c1COC(=O)c1cccnc1Cl,3.21%
3,COc1ccc(CCN(Cc2cccs2)S(=O)(=O)c2ccc(-n3cnnn3)cc2)cc1OC,-52.5%
4,COc1cc([N+](=O)[O-])ccc1NC(=O)C[n+]1ccccc1C.[Cl-],11%
5,Cc1ccc(NC(=O)C[n+]2cc(-c3ccccc3)n3c2CCC3)cc1.[Cl-],-15.2%
6,O=C(C(=O)N1CCN(c2ccccc2)CC1)c1c[nH]c2ccccc12,4.09%
7,N#CCC(=O)N1CCn2c1nc1ccccc12,17.2%
8,Cn1c(=O)c2c(nc(CN3CCN(C(=O)c4ccco4)CC3)n2CC(N)=O)n(C)c1=O,24.4%
9,O=C(Nc1ccccc1)c1cc2ccccc2o1,-7.55%
10,O=C(CNC(=O)/C(=C\c1ccccc1)NC(=O)c1ccc(Br)cc1)OCc1ccccc1,-69.1%
11,C/C(=N\NC(=O)Nc1ccccc1)c1ccccc1,9.14%
12,CC(C)(C)OC(=O)N1CC(O)CC1C(=O)OCC(=O)c1ccc(-c2ccccc2)cc1 (stereo not drawn),32%
13,Brc1ccccc1OCCCN1CCCC1.O=C(O)C(=O)O,-12.4%
14,CN1C[C@@H]2C(c3ccccc3)C3(c4ccc(C#N)cc4)CC2(C3)[C@H]1c1ccccc1 (stereo partly drawn),-32.5%
15,COC(=O)C1=C(C)N(Cc2ccccc2)C(=NCCCCO)N[C@H]1c1ccccc1,-53.2%
16,Cc1c(Cl)cccc1-c1ccc(C(=O)N2CCN(c3ccc([N+](=O)[O-])cc3)CC2)o1,-14%
17,Cc1ccc(-n2cccn2)c(CN2CCCC(C(=O)c3sccc3C)C2)c1 (stereo not drawn),-85.4%
18,CN(C)CCCNCC(=O)Nc1ccc(Cl)cc1C(=O)c1ccccc1.O=C(O)C(=O)O,-69%
19,O=C(c1cncc(Br)c1)N1CCN(c2ccc([N+](=O)[O-])cc2)CC1,-77%
20,COC(=O)C1=C(C)N(Cc2ccccc2)C(=NCCc2cccnc2)N[C@H]1c1ccccc1,-63%
21,O=C(NCc1ccc(F)cc1)C1CCCN(S(=O)(=O)c2cccc3nonc23)C1 (stereo not drawn),19.6%
22,COc1ccc(C(=O)C2CCCN(C(=O)Cn3nc(C)cc3C)C2)cc1F (stereo not drawn),-17.4%
23,O=C(NCC1CCN(Cc2ccccc2F)CC1)Nc1cc(F)ccc1F,-59.9%
24,COC(=O)c1ccccc1C(=O)N(Cc1cccnc1)CC1CCCN(C2CCCCC2)C1 (stereo not drawn),-40%
25,O=C(c1cc(-c2ccccc2)nc2ccccc12)N1CCCC1,2.55%
26,O=C(c1oc2ccccc2c1CSCc1ccccc1)N1CCN(c2ncccn2)CC1,1.59%
